Design in all cases: scale not given: direction of the effect not stated beside the values
Experiment [1] has as its target Protein translocase subunit SecA (Escherichia coli (strain K12)) (UniProt P10408). In words: Assay to Identify E. coli SecA ATPase Inhibitors. In kind it is functional. The following applies: 30 µM.
The target in experiment [2] is T1, Ubiquitin-activating enzyme e1, putative (Leishmania donovani (strain BPK282A1)) (UniProt E9BSI1).
T1 sequence (whole entry): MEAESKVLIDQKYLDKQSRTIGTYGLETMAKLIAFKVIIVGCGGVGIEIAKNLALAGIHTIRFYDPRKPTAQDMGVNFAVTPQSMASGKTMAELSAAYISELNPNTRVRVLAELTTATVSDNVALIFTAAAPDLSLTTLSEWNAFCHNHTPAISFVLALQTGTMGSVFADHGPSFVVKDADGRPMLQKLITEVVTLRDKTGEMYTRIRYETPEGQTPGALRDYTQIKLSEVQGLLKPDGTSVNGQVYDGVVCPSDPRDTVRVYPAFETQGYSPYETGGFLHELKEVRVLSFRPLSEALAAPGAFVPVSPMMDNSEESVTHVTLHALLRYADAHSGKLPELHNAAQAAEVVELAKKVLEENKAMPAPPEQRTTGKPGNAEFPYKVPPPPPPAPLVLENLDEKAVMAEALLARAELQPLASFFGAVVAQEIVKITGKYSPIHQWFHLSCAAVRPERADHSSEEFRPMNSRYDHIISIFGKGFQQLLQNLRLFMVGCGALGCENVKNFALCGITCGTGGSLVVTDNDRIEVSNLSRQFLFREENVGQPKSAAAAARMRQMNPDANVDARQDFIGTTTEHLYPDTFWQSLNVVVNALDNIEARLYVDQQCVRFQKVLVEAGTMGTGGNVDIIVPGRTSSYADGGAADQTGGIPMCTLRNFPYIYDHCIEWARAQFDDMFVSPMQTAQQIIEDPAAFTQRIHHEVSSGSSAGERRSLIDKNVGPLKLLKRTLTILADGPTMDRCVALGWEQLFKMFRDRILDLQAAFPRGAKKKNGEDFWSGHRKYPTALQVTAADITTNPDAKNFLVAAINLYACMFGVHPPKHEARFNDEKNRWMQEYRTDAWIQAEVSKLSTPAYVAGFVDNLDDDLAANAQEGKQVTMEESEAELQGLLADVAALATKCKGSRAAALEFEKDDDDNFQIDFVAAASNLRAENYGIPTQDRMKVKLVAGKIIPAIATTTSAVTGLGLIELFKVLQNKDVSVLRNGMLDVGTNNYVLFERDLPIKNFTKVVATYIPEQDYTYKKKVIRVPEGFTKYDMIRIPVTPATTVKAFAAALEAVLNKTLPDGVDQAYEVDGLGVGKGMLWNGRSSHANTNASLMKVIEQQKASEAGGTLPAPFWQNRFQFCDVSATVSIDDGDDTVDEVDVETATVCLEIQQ
The experiment is described as follows: Leishmania donovani Ubiquitin Activating Enzyme (LdE1). The note with it: 30 µM. The class given is functional.

The target in experiment [3] is Sialic acid-binding Ig-like lectin 9 (Homo sapiens) (UniProt Q9Y336). In words: Hs-Siglec9 ALPHAscreen SOP 20170721. The following applies: 10 µM. For orientation: Alpha assays give light when donor and acceptor beads are brought close together.
For a further experiment, the system named is Trypanosoma cruzi. The experiment is described as follows: Trypanosoma cruzi phosphomannomutase and mannose-1-phosphate guanylyltransferase assay. The note with it: 10 µM. The class given is functional.
The target in experiment [4] is T2, Arginase-2, mitochondrial (Homo sapiens) (UniProt P78540).
T2 sequence (whole entry): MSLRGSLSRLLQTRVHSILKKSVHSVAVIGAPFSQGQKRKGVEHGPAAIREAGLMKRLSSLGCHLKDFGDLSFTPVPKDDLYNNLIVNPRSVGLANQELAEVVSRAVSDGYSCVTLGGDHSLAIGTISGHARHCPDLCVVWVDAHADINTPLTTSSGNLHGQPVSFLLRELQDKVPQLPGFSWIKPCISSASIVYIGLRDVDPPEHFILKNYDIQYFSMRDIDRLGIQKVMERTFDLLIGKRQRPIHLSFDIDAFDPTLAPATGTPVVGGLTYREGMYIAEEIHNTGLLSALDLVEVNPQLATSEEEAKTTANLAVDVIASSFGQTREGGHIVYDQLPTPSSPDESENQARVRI
In words: in vitro enzyme assay to detect the production of urea directly proportional to the activity of Arginase II. Also: in the data most compounds retested in dose-response had high values. In kind it is functional. The following applies: 33.3 µM.

The target of experiment [5] is T3, Proteasome subunit beta (Trypanosoma cruzi) (UniProt O96673).
T3 sequence (whole entry): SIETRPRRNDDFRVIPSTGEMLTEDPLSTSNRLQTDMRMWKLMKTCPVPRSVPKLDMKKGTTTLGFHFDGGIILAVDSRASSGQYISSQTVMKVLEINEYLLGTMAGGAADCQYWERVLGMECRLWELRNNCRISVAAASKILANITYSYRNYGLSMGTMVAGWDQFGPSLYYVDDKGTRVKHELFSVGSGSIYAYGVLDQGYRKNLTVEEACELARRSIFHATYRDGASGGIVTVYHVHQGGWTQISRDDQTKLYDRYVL
The experiment is described as follows: Trypanosoma cruzi proteasome chymotrypsin-like activity (TcProtChymo) assay. Also: in the data most compounds retested in dose-response had high values. In kind it is functional. The following applies: 9.37 µM.

For the next experiment, the species on record is Homo sapiens. The experiment is described as follows: To identify inhibition of the IFN signalling (Jak-Stat) pathway via expression of an eGFP reporter gene under the control of an IFN-stimulated response element (ISRE) containing MxA promoter. In kind it is functional. The following applies: 30 µM. A general note: In a reporter assay the amount or activity of a reporter protein is the signal.

In experiment [6] the target is T4, Tyrosyl-tRNA synthetase, putative (Trypanosoma cruzi (strain CL Brener)) (UniProt Q4DSP6).
T4 sequence (whole entry): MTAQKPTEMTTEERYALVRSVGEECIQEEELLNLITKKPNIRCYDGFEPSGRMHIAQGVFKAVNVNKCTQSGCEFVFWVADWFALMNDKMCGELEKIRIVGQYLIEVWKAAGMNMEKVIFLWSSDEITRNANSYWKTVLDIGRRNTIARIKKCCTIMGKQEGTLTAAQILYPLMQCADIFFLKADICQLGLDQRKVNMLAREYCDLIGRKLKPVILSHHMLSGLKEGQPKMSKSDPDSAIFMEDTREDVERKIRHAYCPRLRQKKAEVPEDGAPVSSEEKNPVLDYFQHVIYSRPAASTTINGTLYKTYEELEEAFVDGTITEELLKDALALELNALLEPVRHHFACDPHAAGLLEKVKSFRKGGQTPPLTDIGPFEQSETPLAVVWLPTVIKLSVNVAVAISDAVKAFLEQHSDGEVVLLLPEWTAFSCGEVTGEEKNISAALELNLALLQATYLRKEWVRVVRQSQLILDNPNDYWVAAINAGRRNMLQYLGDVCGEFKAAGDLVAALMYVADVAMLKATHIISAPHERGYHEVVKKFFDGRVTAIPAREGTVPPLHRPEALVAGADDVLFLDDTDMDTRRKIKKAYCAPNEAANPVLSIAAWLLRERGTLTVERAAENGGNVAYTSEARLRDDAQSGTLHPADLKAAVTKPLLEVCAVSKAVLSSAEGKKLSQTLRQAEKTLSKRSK
In words: Trypanosoma cruzi tyrosyl tRNA synthetase (TcYRS) _High Tyrosine SOP. Also: in the data most compounds retested in dose-response had high values. In kind it is functional. The note with it: 30 µM.

The target in experiment [7] is T4, Tyrosyl-tRNA synthetase, putative (Trypanosoma cruzi (strain CL Brener)). The experiment is described as follows: Trypanosoma cruzi tyrosyl tRNA synthetase (TcYRS) SOP. The following applies: 30 µM. In kind it is functional.
The target in experiment [8] is Chromo domain-containing protein 1 (Saccharomyces cerevisiae (strain ATCC 204508 / S288c) (Baker's yeast)) (UniProt P32657). In words: ScCHD-1 Enzyme Inhibition Assay. Also: in the data most compounds retested in dose-response had high values. The class given is functional. The following applies: 30 µM.

For part of these data: Potency and affinity values are given separately.

Our source for the Percent Effect values is ChEMBL document CHEMBL3988442, “University of Dundee, Small-Polar-MMV Screening Library” (2021).

Sequence of Chromo domain-containing protein 1 (Saccharomyces cerevisiae (strain ATCC 204508 / S288c) (Baker's yeast)) (P32657 whole entry, the tested form may be a part): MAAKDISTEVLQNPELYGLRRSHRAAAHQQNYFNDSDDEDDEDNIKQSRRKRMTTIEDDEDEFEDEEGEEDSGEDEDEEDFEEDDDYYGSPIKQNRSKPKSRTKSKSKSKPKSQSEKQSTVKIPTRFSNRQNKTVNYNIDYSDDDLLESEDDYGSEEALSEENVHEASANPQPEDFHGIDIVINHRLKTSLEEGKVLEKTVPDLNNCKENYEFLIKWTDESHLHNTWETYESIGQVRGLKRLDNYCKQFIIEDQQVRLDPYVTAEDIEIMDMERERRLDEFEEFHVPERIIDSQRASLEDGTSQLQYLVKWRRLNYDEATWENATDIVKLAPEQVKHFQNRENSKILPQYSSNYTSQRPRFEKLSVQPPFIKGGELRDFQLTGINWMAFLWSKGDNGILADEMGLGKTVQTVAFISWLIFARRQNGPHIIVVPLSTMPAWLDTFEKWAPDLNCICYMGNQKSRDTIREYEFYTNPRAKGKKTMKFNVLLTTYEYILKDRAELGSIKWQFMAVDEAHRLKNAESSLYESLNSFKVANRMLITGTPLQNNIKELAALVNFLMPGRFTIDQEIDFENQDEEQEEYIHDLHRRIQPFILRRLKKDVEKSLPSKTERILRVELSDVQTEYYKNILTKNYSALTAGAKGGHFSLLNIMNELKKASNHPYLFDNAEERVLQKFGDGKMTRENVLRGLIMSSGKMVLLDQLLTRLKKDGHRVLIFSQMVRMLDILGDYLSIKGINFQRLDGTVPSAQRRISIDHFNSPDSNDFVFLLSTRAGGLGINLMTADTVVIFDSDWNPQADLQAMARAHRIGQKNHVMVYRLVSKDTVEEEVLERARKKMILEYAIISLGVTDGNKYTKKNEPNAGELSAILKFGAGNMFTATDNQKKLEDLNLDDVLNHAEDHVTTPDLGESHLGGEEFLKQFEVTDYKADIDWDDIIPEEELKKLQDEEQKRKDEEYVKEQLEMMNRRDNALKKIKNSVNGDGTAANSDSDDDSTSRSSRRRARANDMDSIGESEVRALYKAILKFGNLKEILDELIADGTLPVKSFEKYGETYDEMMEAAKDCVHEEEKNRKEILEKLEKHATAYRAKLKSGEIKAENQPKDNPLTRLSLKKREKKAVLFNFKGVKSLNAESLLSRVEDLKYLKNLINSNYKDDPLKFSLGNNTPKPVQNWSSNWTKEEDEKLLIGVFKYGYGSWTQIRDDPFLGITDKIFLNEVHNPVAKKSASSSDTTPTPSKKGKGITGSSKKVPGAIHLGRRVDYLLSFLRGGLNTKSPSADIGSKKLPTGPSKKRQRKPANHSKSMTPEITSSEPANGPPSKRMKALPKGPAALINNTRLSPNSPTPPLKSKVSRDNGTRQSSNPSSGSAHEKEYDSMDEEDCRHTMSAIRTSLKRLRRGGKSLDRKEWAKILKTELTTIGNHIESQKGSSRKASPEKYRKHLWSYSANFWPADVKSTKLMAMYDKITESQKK
Sequence of Protein translocase subunit SecA (Escherichia coli (strain K12)) (P10408 whole entry): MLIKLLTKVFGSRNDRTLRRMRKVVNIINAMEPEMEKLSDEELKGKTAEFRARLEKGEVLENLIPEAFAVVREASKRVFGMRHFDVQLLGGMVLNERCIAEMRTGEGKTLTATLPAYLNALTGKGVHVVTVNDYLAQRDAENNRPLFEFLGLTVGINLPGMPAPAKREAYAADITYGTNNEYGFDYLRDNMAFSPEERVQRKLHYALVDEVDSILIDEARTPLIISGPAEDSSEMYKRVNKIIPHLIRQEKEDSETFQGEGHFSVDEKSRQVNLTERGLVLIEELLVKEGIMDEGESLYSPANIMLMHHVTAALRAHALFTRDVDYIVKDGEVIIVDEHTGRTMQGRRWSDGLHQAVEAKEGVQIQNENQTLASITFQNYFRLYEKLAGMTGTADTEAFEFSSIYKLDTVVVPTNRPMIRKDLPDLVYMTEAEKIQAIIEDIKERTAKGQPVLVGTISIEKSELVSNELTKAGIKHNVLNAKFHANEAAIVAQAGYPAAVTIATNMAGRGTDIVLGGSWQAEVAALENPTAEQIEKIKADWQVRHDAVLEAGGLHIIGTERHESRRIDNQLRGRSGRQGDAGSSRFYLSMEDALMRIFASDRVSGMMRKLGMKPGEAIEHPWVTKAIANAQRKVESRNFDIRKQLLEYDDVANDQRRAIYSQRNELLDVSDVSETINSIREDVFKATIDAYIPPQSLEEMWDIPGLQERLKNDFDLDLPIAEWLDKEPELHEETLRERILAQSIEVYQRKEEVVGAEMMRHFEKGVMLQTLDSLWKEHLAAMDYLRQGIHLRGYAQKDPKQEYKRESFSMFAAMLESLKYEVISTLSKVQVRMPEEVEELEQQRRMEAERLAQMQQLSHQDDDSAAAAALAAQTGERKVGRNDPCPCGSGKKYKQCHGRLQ
Sequence of Sialic acid-binding Ig-like lectin 9 (Homo sapiens) (Q9Y336 whole entry): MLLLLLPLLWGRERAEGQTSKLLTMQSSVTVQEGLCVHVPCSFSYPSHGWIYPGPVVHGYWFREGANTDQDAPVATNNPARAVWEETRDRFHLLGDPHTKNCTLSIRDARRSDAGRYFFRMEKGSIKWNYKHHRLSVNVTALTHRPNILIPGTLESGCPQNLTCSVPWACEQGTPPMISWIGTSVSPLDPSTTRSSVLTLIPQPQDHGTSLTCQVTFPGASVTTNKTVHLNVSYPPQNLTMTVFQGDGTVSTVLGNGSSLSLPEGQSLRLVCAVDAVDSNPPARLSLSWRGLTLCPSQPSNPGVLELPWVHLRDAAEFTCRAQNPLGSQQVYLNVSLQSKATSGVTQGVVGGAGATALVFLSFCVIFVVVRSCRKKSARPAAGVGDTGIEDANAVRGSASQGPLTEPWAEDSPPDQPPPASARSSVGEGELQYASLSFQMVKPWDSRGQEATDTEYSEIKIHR

`c1cnc(N2CCC3(CC2)CN(CC2CC2)c2ccccc23)nc1`: the Percent Effect is -2.71% in experiment [1]; -9.09% in experiment [2]; 0.418% in experiment [3]; 2.81% with Trypanosoma cruzi; -2.28% in experiment [4]; -0.0858% in experiment [5]. In addition, the Percent Effect stood at 15% in the experiment filed under Homo sapiens, 33.8% in experiment [6], 20% in experiment [7] and 9.61% in experiment [8].
In the case of `O=S(=O)(N1CCCC1)N1CCCCC1CCc1ccccc1` (stereo not given), the Percent Effect is -6.97% in [1]; 0% in experiment [2]; -0.69% in experiment [3]; -3.59% in the experiment with Trypanosoma cruzi; -1.05% in experiment [4]; 13% in experiment [5]. Also, the Percent Effect in the experiment listed under Homo sapiens is 25.4%; in experiment [6], -3.72%; in experiment [7], -4.88%; in experiment [8], -0.676%.
In the case of `Cc1cccc(N2CC[C@@H]3CN(Cc4csc(C)n4)CCO[C@@H]3C2)n1`, the Percent Effect in experiment [1] is -6.02%; in experiment [2], -14.3%; in [3] it was -1.28%; in the experiment with Trypanosoma cruzi, 6.52%; in experiment [4] it was -6.88%; in [5], 7.15%. Besides, the Percent Effect in the experiment filed under Homo sapiens was -15.6%; in experiment [6], 1.58%; in experiment [7], -5.13%; in experiment [8], -0.609%.
With `CCc1nc(C2CCCN2C(=O)C2=COCC2)no1` (stereo not given), the Percent Effect in [1] was -6.76%; in experiment [2], 0%; in experiment [3] it was 1.81%; in the experiment on Trypanosoma cruzi, -4.02%; in experiment [4], -0.444%; in experiment [5], -2.46%. Also, the Percent Effect in the experiment listed under Homo sapiens is 12.2%; in experiment [6], 4.74%; in experiment [7], -2.56%; in experiment [8], -3.47%.
`CC(Cn1cccn1)NC(=O)N1CCN(Cc2cccs2)CC1` (stereo not given): the Percent Effect in [1] was -1.74%; in [2], 18.7%; in experiment [3] it was -3.71%; with Trypanosoma cruzi, 5.42%; in [4] it was -3.1%; in experiment [5] it was 17.4%. Also, the Percent Effect in the experiment filed under Homo sapiens was 12.5%; in [6] it was 2.63%; in experiment [7] it was 12.8%; in experiment [8], 71.3%.
On to `CCn1ccnc1CN1CCN(CC(O)Cn2cccn2)CC1` (stereo not given), for which the Percent Effect in experiment [1] is -5.85%; in [2], 0%; in experiment [3] it was -2.48%; in the experiment with Trypanosoma cruzi, -1.97%; in experiment [4], -4.51%; in [5], 11%. Moreover, the Percent Effect is 18.6% in the experiment listed under Homo sapiens, -0.478% in [6], 6.02% in experiment [7] and 1.41% in experiment [8].
As to `CCn1c(C)cc(C(=O)N2CCCC(n3nc(C)nc3C)C2)c1C` (stereo not given), the Percent Effect in experiment [1] was -5.54%; in [2] it was 12.8%; in [3], -10.5%; in the experiment on Trypanosoma cruzi, 7.23%; in experiment [4] it was -0.41%; in experiment [5], 4.35%. Moreover, the Percent Effect in the experiment filed under Homo sapiens is 4.11%; in experiment [6], 1.44%; in experiment [7] it was 10.8%; in experiment [8], -5.05%.
As to `c1cnn(Cc2nnc3n2CCCN(CC2CCOCC2)C3)c1`, the Percent Effect is -8.53% in experiment [1]; 1.3% in [2]; -2.75% in experiment [3]; -3.02% in the experiment on Trypanosoma cruzi; -2.83% in [4]; 3.62% in [5]. Moreover, the Percent Effect in the experiment listed under Homo sapiens is 1.85%; in experiment [6], -0.526%; in experiment [7], 5.13%; in [8], 2.31%.
On to `CC(c1cccc(S(N)(=O)=O)c1)N(C)CCc1ccccc1` (stereo not given), for which the Percent Effect in [1] is -0.406%; in experiment [2], 20.8%; in [3], -4.37%; in the experiment on Trypanosoma cruzi, -0.933%; in experiment [4] it was -4.3%; in experiment [5], 10.9%. Also, the Percent Effect is 13.6% in the experiment filed under Homo sapiens, 6.86% in [6], 16.5% in experiment [7] and -9.02% in experiment [8].
For `COCc1nc(C(=O)NS(=O)(=O)c2ccc(C)cc2C)cs1`, the Percent Effect is -3.05% in experiment [1]; 0% in experiment [2]; 4.98% in experiment [3]; 1.97% in the experiment with Trypanosoma cruzi; 4.1% in experiment [4]; -6.23% in experiment [5]. Besides, the Percent Effect in the experiment filed under Homo sapiens is -17.6%; in experiment [6] it was 2.39%; in experiment [7], 1.21%; in experiment [8], -0.274%.
Take `NC(=O)c1ccc(S(=O)(=O)NC(=O)COc2ccc3c(c2)CCC3)cc1`: the Percent Effect in experiment [1] is -4.96%; in experiment [2] it was 7.69%; in experiment [3] it was -3.01%; with Trypanosoma cruzi, 8.54%; in [4], 0.82%; in experiment [5], 4.01%. The Percent Effect worked out at 4.26% in the experiment listed under Homo sapiens, 3.35% in [6], 10.8% in [7] and 6.22% in experiment [8].
With `CC1COCCN1C(=O)c1cccc(OCc2cscn2)c1` (stereo not given), the Percent Effect in [1] was -2.94%; in experiment [2] it was 10.3%; in [3], -10.6%; with Trypanosoma cruzi it was 7.98%; in experiment [4], -4.1%; in [5], 9.3%. Besides, the Percent Effect in the experiment listed under Homo sapiens is -21.1%; in experiment [6] it was 5.26%; in [7], 20.5%; in [8] it was -2.42%.
